Test results taken from PubChem BioAssay AID1159580 (chemical genetic matrix, 2015).
The campaign covered roughly 5,500 compounds. About 2,000 (36%) were called active. Inconclusive results (about 18%) are left out. No stated cut-off is given here; in the data, active means normalized growth mostly below about 0.91 (no sharp cut-off); inconclusive means no clear call, values can overlap the other calls; inactive means mostly above about 0.92. This is one part of the list.

Assay: chemical genetic growth profiling, strain panel (AID 1159580);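 further: tested at 20 µM; growth read once vehicle control cultures reached saturation at 30 °C; 1 = growth at the plate median or of vehicle wells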
Settings: growth OD

Measured: normalized growth

C[C@H](N)[C@H](O)c1ccccc1
inactive: S. cerevisiae deletion strains, locus YBR021W, strain FUR4, stronger effect = lower value 0.997 | S. cerevisiae deletion strains, locus YBR229C, strain ROT2, stronger effect = lower value 1 | S. cerevisiae deletion strains, locus YCL029C, strain bik1, stronger effect = lower value 1 | S. cerevisiae deletion strains, locus YDL035C, strain GPR1, stronger effect = lower value 1.01 | S. cerevisiae deletion strains, locus YDL074C, strain BRE1, stronger effect = lower value 1.01 | S. cerevisiae deletion strains, locus YDL101C, strain DUN1, stronger effect = lower value 0.949 | S. cerevisiae deletion strains, locus YDL134C, strain PPH21, stronger effect = lower value 1 | S. cerevisiae deletion strains, locus YDL185W, strain tfp1, stronger effect = lower value 0.991 | S. cerevisiae deletion strains, locus YDL192W, strain arf1, stronger effect = lower value 1 | S. cerevisiae deletion strains, locus YDR101C, strain arx1, stronger effect = lower value 1 | S. cerevisiae deletion strains, locus YDR150W, strain NUM1, stronger effect = lower value 1.01 | S. cerevisiae deletion strains, locus YDR162C, strain NBP2, stronger effect = lower value 1.01 | S. cerevisiae deletion strains, locus YDR318W, strain mcm21, stronger effect = lower value 0.993 | S. cerevisiae deletion strains, locus YDR388W, stronger effect = lower value 0.993 | S. cerevisiae deletion strains, locus YDR502C, strain sam2, stronger effect = lower value 0.994 | S. cerevisiae deletion strains, locus YEL061C, strain CIN8, stronger effect = lower value 1 | S. cerevisiae deletion strains, locus YER110C, stronger effect = lower value 0.997 | S. cerevisiae deletion strains, locus YER155C, strain BEM2, stronger effect = lower value 0.998 | S. cerevisiae deletion strains, locus YER167W, strain BCK2, stronger effect = lower value 1 | S. cerevisiae deletion strains, locus YGL078C, strain dbp3, stronger effect = lower value 0.996 | S. cerevisiae deletion strains, locus YGL086W, strain mad1, stronger effect = lower value 0.991 | S. cerevisiae deletion strains, locus YGL248W, strain PDE1, stronger effect = lower value 1 | S. cerevisiae deletion strains, locus YGR078C, strain PAC10, stronger effect = lower value 1.01 | S. cerevisiae deletion strains, locus YGR135W, strain pre9, stronger effect = lower value 0.998 | S. cerevisiae deletion strains, locus YGR229C, strain SMI1, stronger effect = lower value 1 | S. cerevisiae deletion strains, locus YGR252W, strain gcn5, stronger effect = lower value 1.01 | S. cerevisiae deletion strains, locus YHR030C, strain SLT2, stronger effect = lower value 1 | S. cerevisiae deletion strains, locus YHR079C, strain IRE1 (second series), stronger effect = lower value 0.997 | S. cerevisiae deletion strains, locus YHR094C, strain hxt1, stronger effect = lower value 0.996 | S. cerevisiae deletion strains, locus YHR129C, strain ARP1, stronger effect = lower value 1.01 | S. cerevisiae deletion strains, locus YHR200W, strain rpn10, stronger effect = lower value 0.995 | S. cerevisiae deletion strains, locus YIL066C, strain RNR3, stronger effect = lower value 1 | S. cerevisiae deletion strains, locus YIL073C, strain SPO22, stronger effect = lower value 1.03 | S. cerevisiae deletion strains, locus YIL125W, strain kgd1, stronger effect = lower value 0.994 | S. cerevisiae deletion strains, locus YIR030C, strain dcg1, stronger effect = lower value 0.996 | S. cerevisiae deletion strains, locus YJL095W, strain BCK1, stronger effect = lower value 1.02 | S. cerevisiae deletion strains, locus YJL134W, strain LCB3, stronger effect = lower value 1 | S. cerevisiae deletion strains, locus YJL168C, strain set2, stronger effect = lower value 0.995 | S. cerevisiae deletion strains, locus YJL187C, strain SWE1 (second series), stronger effect = lower value 1.01 | S. cerevisiae deletion strains, locus YJR043C, strain POL32, stronger effect = lower value 0.982 | S. cerevisiae deletion strains, locus YKL009W, strain mrt4, stronger effect = lower value 0.989 | S. cerevisiae deletion strains, locus YKL068W, stronger effect = lower value 0.999 | S. cerevisiae deletion strains, locus YKL085W, strain MDH1 (second series), stronger effect = lower value 0.989 | S. cerevisiae deletion strains, locus YKL085W, strain MDH1, stronger effect = lower value 0.989 | S. cerevisiae deletion strains, locus YKL190W, strain CNB1, stronger effect = lower value 1 | S. cerevisiae deletion strains, locus YKR001C, strain vps1, stronger effect = lower value 0.99 | S. cerevisiae deletion strains, locus YLR039C, strain RIC1, stronger effect = lower value 0.993 | S. cerevisiae deletion strains, locus YLR058C, strain SHM2, stronger effect = lower value 1 | S. cerevisiae deletion strains, locus YLR102C, strain apc9, stronger effect = lower value 1 | S. cerevisiae deletion strains, locus YLR262C, strain YPT6, stronger effect = lower value 1.01 | S. cerevisiae deletion strains, locus YLR268W, strain sec22, stronger effect = lower value 0.99 | S. cerevisiae deletion strains, locus YLR330W, strain CHS5, stronger effect = lower value 0.999 | S. cerevisiae deletion strains, locus YLR342W, strain FKS1 (second series), stronger effect = lower value 1.01 | S. cerevisiae deletion strains, locus YLR371W, strain rom2, stronger effect = lower value 1 | S. cerevisiae deletion strains, locus YLR418C, strain cdc73, stronger effect = lower value 0.978 | S. cerevisiae deletion strains, locus YML016C, strain PPZ1, stronger effect = lower value 1 | S. cerevisiae deletion strains, locus YML032C, strain rad52, stronger effect = lower value 0.984 | S. cerevisiae deletion strains, locus YML124C, strain tub3, stronger effect = lower value 0.998 | S. cerevisiae deletion strains, locus YMR078C, strain ctf18, stronger effect = lower value 0.993 | S. cerevisiae deletion strains, locus YMR223W, strain ubp8, stronger effect = lower value 1 | S. cerevisiae deletion strains, locus YMR263W, strain SAP30, stronger effect = lower value 1 | S. cerevisiae deletion strains, locus YMR307W, strain GAS1, stronger effect = lower value 0.983 | S. cerevisiae deletion strains, locus YNL067W, strain RPL9B, stronger effect = lower value 1 | S. cerevisiae deletion strains, locus YNL128W, strain TEP1, stronger effect = lower value 1.01 | S. cerevisiae deletion strains, locus YNL153C, strain GIM3, stronger effect = lower value 1 | S. cerevisiae deletion strains, locus YNL233W, strain BNI4, stronger effect = lower value 0.996 | S. cerevisiae deletion strains, locus YNL250W, strain rad50, stronger effect = lower value 0.984 | S. cerevisiae deletion strains, locus YNL271C, strain bni1, stronger effect = lower value 0.998 | S. cerevisiae deletion strains, locus YNL298W, strain CLA4, stronger effect = lower value 1 | S. cerevisiae deletion strains, locus YNL307C, strain MCK1, stronger effect = lower value 0.999 | S. cerevisiae deletion strains, locus YNL322C, strain KRE1, stronger effect = lower value 1 | S. cerevisiae deletion strains, locus YNR052C, strain pop2, stronger effect = lower value 1 | S. cerevisiae deletion strains, locus YOL006C, strain TOP1, stronger effect = lower value 1.02 | S. cerevisiae deletion strains, locus YOL012C, strain htz1 1.73 | S. cerevisiae deletion strains, locus YOL147C, strain pex11, stronger effect = lower value 0.996 | S. cerevisiae deletion strains, locus YOR061W, strain CKA2, stronger effect = lower value 0.998 | S. cerevisiae deletion strains, locus YOR069W, strain VPS5, stronger effect = lower value 1 | S. cerevisiae deletion strains, locus YOR136W, strain idh2, stronger effect = lower value 0.996 | S. cerevisiae deletion strains, locus YOR144C, strain elg1, stronger effect = lower value 0.995 | S. cerevisiae deletion strains, locus YOR184W, strain ser1, stronger effect = lower value 0.985 | S. cerevisiae deletion strains, locus YOR316C, strain cot1, stronger effect = lower value 0.999 | S. cerevisiae deletion strains, locus YPL055C, strain LGE1, stronger effect = lower value 1.01 | S. cerevisiae deletion strains, locus YPR119W, strain clb2, stronger effect = lower value 0.999 | S. cerevisiae deletion strains, locus YPR141C, strain kar3, stronger effect = lower value 0.996 | S. cerevisiae deletion strains, locus YPR163C, strain tif3, stronger effect = lower value 0.994 | S. cerevisiae deletion strains, locus YPR167C, strain met16, stronger effect = lower value 1 | S. cerevisiae deletion strains, strain wtn01, stronger effect = lower value 0.983 | S. cerevisiae strains, strain wild type, stronger effect = lower value 1
